Measured potencies and affinities stand elsewhere. Calls of active or inactive are those of the source.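 The calls were made as follows: active = signal drops and a fitted half-effect dose is at or below ten times that sample's top valid dose; inconclusive = flat fit with a moderate drop, or a poor fit; inactive = the rest.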
Assay: LuxS/LuxPQ-dependent luminescence inhibition, V. harveyi – dry powder, set 2, dose response (AID 493072)

CCc1ccc(C(=O)Nc2ccc(Br)cn2)cc1
outcome: inactive
